The values that follow come from ChEMBL document CHEMBL2218924, “A broad activity screen in support of a chemogenomic map for kinase signalling research and drug discovery” (Biochem J, 2013).

For test [1], the target named is T1, Ephrin type-B receptor 1 (Homo sapiens) (UniProt P54762).
T1 sequence (whole entry): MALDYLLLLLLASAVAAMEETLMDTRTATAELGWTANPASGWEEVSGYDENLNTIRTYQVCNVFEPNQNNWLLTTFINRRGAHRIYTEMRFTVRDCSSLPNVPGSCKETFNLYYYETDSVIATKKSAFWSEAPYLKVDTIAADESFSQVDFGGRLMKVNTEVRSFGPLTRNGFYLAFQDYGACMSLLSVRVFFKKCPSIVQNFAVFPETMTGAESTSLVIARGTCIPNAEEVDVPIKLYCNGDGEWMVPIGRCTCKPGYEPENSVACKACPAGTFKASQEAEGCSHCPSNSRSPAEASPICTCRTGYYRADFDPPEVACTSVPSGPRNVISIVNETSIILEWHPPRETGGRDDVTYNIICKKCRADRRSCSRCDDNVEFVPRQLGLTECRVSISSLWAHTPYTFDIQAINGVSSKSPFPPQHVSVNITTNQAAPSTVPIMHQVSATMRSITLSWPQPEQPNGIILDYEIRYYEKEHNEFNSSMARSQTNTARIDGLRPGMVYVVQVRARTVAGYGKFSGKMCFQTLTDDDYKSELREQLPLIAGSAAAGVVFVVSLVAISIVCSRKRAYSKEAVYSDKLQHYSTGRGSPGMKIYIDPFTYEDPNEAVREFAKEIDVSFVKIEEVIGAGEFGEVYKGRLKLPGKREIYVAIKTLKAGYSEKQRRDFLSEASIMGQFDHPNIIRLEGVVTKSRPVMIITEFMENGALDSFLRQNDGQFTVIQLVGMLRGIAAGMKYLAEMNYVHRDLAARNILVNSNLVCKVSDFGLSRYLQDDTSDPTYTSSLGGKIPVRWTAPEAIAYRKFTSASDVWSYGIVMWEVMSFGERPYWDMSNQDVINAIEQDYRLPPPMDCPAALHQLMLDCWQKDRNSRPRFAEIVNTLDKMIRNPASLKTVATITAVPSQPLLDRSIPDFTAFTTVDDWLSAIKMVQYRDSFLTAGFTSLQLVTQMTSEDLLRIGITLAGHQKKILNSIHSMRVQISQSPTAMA
To be noted: at 10 µM.

Test [2] concerns the target T2, Ephrin type-B receptor 3 (Homo sapiens) (UniProt P54753).
T2 sequence (whole entry): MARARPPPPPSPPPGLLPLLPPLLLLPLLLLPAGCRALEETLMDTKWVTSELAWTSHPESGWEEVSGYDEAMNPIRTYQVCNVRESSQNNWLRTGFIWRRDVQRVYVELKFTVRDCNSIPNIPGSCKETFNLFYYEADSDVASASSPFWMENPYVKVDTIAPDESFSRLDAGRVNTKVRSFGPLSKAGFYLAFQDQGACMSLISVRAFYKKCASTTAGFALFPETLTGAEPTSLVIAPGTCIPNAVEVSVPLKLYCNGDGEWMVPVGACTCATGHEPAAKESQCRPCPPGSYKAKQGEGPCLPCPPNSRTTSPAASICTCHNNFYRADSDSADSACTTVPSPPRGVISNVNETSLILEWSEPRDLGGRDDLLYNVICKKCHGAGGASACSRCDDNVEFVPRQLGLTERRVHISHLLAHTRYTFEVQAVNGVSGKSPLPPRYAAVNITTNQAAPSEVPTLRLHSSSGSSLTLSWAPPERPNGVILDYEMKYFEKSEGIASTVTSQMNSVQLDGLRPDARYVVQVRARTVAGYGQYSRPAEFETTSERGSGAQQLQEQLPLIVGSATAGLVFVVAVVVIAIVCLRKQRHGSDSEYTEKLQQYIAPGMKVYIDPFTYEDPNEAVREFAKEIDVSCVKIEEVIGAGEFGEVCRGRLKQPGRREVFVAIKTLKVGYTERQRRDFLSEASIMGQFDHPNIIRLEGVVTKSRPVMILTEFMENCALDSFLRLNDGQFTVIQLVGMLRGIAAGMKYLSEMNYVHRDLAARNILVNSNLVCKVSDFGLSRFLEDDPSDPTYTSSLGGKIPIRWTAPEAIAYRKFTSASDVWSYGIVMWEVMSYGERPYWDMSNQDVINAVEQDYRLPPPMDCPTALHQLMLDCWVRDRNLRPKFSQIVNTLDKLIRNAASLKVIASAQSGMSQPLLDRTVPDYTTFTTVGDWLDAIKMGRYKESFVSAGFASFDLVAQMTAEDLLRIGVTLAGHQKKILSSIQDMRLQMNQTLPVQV
To be noted: at 1 µM.

Test [3] deals with T3, Ephrin type-B receptor 4 (Homo sapiens) (UniProt P54760).
T3 sequence (whole entry): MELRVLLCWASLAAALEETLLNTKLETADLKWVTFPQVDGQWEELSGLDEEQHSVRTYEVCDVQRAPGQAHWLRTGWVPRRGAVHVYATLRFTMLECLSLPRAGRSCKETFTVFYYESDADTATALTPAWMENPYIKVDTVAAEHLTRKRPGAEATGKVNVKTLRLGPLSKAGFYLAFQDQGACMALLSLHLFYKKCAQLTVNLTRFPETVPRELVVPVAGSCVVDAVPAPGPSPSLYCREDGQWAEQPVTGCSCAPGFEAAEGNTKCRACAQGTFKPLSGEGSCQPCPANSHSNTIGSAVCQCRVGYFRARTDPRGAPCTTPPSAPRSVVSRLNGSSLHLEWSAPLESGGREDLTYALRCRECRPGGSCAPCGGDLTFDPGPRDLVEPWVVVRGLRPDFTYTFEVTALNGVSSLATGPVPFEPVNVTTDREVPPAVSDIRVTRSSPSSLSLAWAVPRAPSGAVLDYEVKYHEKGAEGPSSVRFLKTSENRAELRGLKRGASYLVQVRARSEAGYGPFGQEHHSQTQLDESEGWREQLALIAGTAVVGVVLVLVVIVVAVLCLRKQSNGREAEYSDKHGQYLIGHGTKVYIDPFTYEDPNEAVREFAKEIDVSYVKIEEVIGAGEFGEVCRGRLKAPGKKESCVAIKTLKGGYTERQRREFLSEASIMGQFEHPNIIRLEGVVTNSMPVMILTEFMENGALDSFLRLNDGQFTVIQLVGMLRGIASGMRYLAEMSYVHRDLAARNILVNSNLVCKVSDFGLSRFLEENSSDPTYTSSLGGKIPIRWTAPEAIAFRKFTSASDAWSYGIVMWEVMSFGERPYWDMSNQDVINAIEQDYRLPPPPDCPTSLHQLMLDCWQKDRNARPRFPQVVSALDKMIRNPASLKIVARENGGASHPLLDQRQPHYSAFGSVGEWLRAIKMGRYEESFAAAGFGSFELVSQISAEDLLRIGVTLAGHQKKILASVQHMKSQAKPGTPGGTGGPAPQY
As to conditions: at 1 µM; call rule not given here.

The target in test [4] is T3, Ephrin type-B receptor 4 (Homo sapiens). To be noted: at 10 µM.
Test [5] addresses Receptor tyrosine-protein kinase erbB-4 (Homo sapiens) (UniProt Q15303). As to conditions: at 1 µM.
The target is the same in test [6]. As to conditions: at 10 µM.
Test [7] deals with Focal adhesion kinase 1 (Homo sapiens) (UniProt Q05397). As to conditions: at 1 µM.
The target is the same in test [8]. To be noted: at 10 µM.
The target in test [9] is Fibroblast growth factor receptor 1 (Homo sapiens) (UniProt P11362). As to conditions: at 1 µM.
For test [10] the target is unchanged. To be noted: at 10 µM.
Test [11] has as its target Fibroblast growth factor receptor 4 (Homo sapiens) (UniProt P22455). As to conditions: at 1 µM.
For test [12] the target is unchanged. To be noted: at 10 µM.
Test [13] addresses Tyrosine-protein kinase Fer (Homo sapiens) (UniProt P16591). As to conditions: at 1 µM.
The target in test [14] is T4, Ephrin type-B receptor 2 (Homo sapiens) (UniProt P29323).
T4 sequence (whole entry): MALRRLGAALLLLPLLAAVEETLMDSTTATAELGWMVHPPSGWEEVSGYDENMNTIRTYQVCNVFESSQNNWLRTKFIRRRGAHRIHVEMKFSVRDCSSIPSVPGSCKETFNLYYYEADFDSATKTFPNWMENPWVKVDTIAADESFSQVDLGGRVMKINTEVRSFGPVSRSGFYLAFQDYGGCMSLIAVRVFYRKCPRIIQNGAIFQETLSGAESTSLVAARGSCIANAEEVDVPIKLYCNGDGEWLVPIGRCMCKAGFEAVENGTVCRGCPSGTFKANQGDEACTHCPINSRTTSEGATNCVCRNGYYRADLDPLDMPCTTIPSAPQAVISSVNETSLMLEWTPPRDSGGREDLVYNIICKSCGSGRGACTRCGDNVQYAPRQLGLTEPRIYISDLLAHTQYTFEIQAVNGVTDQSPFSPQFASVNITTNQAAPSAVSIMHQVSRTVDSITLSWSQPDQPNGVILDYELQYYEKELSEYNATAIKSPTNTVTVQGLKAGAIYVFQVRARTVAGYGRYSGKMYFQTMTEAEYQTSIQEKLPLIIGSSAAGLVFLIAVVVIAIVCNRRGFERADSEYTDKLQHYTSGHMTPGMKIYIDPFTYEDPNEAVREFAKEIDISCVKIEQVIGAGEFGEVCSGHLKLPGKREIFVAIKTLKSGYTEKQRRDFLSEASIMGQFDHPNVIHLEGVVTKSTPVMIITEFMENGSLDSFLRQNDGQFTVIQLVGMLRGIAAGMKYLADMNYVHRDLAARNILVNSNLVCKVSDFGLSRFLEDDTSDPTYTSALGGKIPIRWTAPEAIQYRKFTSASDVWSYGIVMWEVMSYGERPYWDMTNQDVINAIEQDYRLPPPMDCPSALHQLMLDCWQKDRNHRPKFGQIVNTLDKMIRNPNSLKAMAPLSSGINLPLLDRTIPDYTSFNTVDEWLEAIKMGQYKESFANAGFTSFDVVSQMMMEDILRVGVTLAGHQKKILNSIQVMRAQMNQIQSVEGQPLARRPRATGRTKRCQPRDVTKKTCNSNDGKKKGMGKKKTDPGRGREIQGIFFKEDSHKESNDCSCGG
As to conditions: at 10 µM.

Test [15] has as its target T2, Ephrin type-B receptor 3 (Homo sapiens). To be noted: at 10 µM.
In test [16] the target is Fibroblast growth factor receptor 2 (Homo sapiens) (UniProt P21802). As to conditions: at 1 µM.
Test [17] has the same target. As to conditions: at 10 µM.
The target in test [18] is Fibroblast growth factor receptor 3 (Homo sapiens) (UniProt P22607). To be noted: at 1 µM.
Test [19] shares this target. To be noted: at 10 µM.
Test [20] concerns the target T4, Ephrin type-B receptor 2 (Homo sapiens). To be noted: at 1 µM.

Chain of Fibroblast growth factor receptor 2 (Homo sapiens) (P21802 22-821 limits assumed): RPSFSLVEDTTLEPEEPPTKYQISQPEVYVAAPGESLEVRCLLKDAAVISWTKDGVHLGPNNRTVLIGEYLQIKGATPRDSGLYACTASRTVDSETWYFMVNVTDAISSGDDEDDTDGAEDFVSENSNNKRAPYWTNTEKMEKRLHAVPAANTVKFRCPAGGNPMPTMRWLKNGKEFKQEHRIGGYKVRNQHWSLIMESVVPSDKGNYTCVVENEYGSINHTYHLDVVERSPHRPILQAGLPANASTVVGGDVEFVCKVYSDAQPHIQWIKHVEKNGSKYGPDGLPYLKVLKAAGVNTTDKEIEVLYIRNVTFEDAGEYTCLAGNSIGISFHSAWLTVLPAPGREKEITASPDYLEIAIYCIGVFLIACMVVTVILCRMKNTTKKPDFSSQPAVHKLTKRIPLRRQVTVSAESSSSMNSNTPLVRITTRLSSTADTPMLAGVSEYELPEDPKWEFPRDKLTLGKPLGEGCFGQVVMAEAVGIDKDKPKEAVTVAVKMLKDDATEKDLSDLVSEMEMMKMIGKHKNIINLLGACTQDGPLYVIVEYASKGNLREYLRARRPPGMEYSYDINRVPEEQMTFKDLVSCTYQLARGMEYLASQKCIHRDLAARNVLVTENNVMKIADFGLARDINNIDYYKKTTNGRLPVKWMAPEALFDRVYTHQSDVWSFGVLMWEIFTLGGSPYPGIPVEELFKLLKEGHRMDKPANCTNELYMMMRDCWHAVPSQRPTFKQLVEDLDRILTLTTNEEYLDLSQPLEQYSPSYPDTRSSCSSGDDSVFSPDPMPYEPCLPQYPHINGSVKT
Chain of Fibroblast growth factor receptor 4 (Homo sapiens) (P22455 22-802 limits assumed): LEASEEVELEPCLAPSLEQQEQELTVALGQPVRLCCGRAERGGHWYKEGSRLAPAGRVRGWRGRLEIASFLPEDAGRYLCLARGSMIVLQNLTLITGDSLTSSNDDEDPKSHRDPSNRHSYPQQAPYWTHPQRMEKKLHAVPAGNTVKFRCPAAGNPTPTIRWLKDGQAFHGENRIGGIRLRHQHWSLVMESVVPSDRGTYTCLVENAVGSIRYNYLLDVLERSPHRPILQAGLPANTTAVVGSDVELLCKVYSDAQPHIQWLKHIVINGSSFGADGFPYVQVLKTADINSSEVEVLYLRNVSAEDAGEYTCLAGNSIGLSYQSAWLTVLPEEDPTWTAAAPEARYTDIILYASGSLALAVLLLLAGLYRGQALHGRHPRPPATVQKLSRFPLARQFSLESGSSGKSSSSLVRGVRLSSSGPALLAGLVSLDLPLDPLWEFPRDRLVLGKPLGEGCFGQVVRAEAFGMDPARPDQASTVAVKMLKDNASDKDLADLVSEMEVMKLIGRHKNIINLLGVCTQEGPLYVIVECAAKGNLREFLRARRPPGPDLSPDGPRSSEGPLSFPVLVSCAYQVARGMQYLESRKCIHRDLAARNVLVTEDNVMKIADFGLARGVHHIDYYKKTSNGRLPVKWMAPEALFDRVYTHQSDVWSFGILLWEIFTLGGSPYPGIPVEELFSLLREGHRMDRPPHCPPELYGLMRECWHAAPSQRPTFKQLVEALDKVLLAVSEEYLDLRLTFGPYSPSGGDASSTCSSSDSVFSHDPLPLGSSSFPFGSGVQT
Chain of Tyrosine-protein kinase Fer (Homo sapiens) (P16591 whole entry, looked up): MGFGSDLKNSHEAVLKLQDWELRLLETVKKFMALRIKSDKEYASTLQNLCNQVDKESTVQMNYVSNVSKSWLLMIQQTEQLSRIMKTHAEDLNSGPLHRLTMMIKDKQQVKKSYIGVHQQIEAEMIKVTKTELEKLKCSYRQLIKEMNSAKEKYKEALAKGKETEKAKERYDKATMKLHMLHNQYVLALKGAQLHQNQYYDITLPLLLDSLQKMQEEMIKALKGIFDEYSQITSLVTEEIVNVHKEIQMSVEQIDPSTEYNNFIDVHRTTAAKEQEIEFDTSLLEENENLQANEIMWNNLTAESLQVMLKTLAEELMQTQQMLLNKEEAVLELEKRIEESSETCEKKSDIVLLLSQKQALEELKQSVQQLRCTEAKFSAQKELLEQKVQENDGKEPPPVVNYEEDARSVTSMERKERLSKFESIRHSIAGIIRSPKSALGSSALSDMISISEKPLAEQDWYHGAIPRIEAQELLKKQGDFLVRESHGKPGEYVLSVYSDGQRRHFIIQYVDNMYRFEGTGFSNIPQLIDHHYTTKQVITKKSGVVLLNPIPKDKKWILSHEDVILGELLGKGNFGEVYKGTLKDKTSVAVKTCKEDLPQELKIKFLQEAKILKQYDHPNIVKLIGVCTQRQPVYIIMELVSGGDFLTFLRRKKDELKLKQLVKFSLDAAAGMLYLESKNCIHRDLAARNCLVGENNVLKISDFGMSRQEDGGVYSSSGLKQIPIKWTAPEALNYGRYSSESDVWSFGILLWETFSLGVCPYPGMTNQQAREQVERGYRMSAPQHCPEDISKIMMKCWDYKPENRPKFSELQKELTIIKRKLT
Chain of Receptor tyrosine-protein kinase erbB-4 (Homo sapiens) (Q15303 whole entry): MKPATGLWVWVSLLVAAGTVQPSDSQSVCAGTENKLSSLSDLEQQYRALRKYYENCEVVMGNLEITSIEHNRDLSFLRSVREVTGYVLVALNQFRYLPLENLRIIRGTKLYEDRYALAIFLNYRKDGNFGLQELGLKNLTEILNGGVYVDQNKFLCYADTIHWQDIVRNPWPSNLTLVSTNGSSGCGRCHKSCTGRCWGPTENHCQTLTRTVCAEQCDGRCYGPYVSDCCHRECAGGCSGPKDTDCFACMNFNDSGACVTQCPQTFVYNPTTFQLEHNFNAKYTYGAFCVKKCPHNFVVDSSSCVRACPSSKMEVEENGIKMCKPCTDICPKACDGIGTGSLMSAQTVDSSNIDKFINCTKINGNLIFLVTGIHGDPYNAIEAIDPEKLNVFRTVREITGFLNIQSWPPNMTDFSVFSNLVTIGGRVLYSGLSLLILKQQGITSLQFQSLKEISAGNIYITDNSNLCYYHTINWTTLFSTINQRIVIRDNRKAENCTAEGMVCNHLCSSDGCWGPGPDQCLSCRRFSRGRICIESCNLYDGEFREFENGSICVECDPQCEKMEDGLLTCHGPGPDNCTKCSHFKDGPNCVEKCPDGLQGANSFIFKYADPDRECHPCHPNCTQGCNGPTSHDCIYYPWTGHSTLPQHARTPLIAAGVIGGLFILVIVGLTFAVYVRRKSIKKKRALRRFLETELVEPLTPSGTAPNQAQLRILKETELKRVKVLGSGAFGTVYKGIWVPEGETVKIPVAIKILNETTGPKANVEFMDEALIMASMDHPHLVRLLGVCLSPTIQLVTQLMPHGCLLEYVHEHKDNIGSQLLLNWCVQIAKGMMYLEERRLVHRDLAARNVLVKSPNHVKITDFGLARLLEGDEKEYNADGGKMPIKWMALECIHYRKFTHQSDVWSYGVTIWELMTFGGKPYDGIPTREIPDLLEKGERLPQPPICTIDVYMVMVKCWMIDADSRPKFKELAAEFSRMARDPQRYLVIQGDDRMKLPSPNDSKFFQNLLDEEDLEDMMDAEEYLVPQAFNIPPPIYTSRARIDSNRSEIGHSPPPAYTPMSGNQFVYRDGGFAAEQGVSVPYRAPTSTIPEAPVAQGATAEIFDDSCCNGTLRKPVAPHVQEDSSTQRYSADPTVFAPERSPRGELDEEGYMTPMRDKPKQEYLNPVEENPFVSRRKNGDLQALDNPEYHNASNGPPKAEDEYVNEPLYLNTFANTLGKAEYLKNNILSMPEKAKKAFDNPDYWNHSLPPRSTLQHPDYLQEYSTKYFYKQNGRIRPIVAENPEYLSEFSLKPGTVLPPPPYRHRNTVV
Chain of Fibroblast growth factor receptor 3 (Homo sapiens) (P22607 23-806 limits assumed): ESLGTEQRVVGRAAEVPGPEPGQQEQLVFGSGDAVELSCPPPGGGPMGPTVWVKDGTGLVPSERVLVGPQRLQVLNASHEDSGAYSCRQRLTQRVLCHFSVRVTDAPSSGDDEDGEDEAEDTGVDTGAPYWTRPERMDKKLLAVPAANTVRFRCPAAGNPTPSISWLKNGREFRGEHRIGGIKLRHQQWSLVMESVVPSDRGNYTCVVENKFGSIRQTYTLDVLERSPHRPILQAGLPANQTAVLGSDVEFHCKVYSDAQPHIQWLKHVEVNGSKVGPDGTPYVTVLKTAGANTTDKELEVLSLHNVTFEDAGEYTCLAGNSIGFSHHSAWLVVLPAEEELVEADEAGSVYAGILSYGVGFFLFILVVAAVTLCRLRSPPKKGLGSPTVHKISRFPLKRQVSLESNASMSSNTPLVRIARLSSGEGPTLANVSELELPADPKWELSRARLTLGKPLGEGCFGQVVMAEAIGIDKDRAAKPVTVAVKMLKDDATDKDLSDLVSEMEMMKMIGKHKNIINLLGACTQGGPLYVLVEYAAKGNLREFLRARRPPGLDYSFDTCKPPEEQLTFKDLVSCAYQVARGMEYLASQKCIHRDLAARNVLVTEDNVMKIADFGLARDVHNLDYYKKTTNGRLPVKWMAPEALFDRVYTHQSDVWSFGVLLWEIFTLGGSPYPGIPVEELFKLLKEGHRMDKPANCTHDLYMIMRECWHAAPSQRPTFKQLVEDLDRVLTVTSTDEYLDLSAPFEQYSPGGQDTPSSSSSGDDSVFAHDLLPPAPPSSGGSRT

The term residual activity denotes the signal under treatment as a percentage of the control signal. For the compound `O=C(c1ccccc1)c1ccc(N2CCOCC2)cc1O`, the residual activity in test [1] is 95%; in [2], 115% (inactive); in test [3], 117%; in [4] it was 116%; in test [5], 95%; in test [6], 96%. Also, the residual activity in test [7] was 139%; in [8], 85%; in test [9] it was 98%; in [10], 73%; in test [11], 116%; in test [12], 95%. The residual activity in test [13] worked out at 125%.
As to `O=C(c1cc2cc(O)ccc2[nH]1)c1cc2cc(O)ccc2[nH]1`, the residual activity in [1] was determined as 28%; in test [14], 24%; in [15] it was 126%; in test [3], 72%; in [4], 13%; in [5] it was 73%. Further, the residual activity in test [6] came to 63%; in test [7], 112%; in [8], 65%; in test [9], 40%; in test [10], 5%; in test [16], 83%. In addition, the residual activity in test [17] was determined as 24%; in [18], 70%; in test [19] it was 20%.
Turning to `O=c1cc(N2CCOCC2)oc2c1ccc1ccccc12`, the residual activity in [1] amounted to 89%; in [3], 101%; in test [4] it was 108%; in [5], 106%; in test [6], 92%; in test [7] it was 132%. The residual activity was determined as 92% in test [8]; 109% in [9]; 71% in test [10]; 111% in test [16]; 101% in test [17].
`COc1cc2nccc(Oc3ccc(NC(=S)NC(=O)c4ccccc4C)cc3)c2cc1OC`: the residual activity stood at 70% in test [1]; 129% in [15]; 85% in [5]; 67% in [6]; 66% in test [8]; 49% in test [9]. Further, the residual activity turned out to be 8% in test [10]; 84% in test [16]; 40% in [17]; 90% in [18]; 58% in test [19]; 78% in test [12]. The residual activity in [13] worked out at 70%.
With `Nc1nc(Nc2ccc(S(N)(=O)=O)cc2)nn1C(=O)c1c(F)cccc1F`, the residual activity in [1] was 14%; in test [20], 103%; in test [14], 68%; in test [2], 115% (inactive); in test [7] it was 102%; in test [8] it was 52%. The residual activity stood at 36% in test [16]; 7% in test [17]; 29% in [18]; 4% in [19]; 99% in test [11]; 66% in [12]. Further, the residual activity in [13] stood at 101%.
With `Cn1c2ccccc2c2c3c(c4c5ccccc5n(CCC#N)c4c21)CNC3=O`, the residual activity is 63% in [1]; 116% in test [20]; 111% in [14]; 105% (inactive) in [2]; 118% in test [15]; 33% in test [7]. For the same compound, the residual activity in test [8] worked out at 17%; in test [9], 7%; in test [10], 6%; in test [16] it was 53%; in [17] it was 46%; in test [11] it was 111%. For the same compound, in [13], the residual activity was 4%.
Consider `CCCCc1c(-c2ccc(OC)cc2)[nH]c2nccnc12`, for which the residual activity in [1] was 61%; in [20] it was 101%; in test [14], 89%; in [2] it was 121% (inactive); in [15] it was 109%; in test [3], 78%. Further, the residual activity in [4] came out at 81%; in [5] it was 120%; in test [6], 102%; in test [7], 67%; in test [8] it was 49%; in [9] it was 46%. For the same compound, the residual activity in test [10] stood at 46%; in test [16], 88%; in test [17] it was 60%; in [19] it was 114%; in test [11], 109%; in test [12], 91%. The residual activity in test [13] was 84%.
